# From PubChem
# GALC G270D act: galactocerebrosidase G270D activity enhancement, cell-based; 145M-Twi-hGALC-G270D cells (Twitcher mouse brain line with human GALC G270D), HMU-beta-Gal fluorescence, 48 h; P54803; Potency, µM (titrated, usually from 57.5 µM), most hits filed as activators; 45,000 compounds, 0.1% hits; AID 1159614; also: nearly all actives have a fitted effect of over 65% in size
#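 Mutant human GALC (G270D), stably expressed in a Twitcher mouse brain cell line lacking endogenous GALC, is measured in live-treated cells via 6-hexadecanoylamino-4-methylumbelliferyl-β-galactoside hydrolysis (0.1 mM final, pH 5.2) with fluorescent detection.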
# NTMT1 inhibitor: NTMT1 methyltransferase inhibition; NTMT1 MTase-Glo SAH luminescence, purified enzyme; 59,000 compounds, 2.5% hits; AID 1645870; Potency, µM (doses to about 114 µM), usual class: inhibitors; also: nearly all actives have a fitted effect of over 65% in size
# Target sequence (Q9BV86 whole entry, looked up): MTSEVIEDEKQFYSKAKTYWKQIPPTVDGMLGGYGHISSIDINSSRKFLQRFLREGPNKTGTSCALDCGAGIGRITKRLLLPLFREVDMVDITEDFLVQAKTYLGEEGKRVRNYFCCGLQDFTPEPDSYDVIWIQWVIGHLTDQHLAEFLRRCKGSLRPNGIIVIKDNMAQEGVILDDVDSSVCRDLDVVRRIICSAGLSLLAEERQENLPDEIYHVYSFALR
# FH mod: Identification of activators of human fumarate hydratase by quantitative high-throughput screening. FH coupled MDH/diaphorase resazurin fluorescence, 15 min. Potency, µM (highest dose often 79.9 µM), usual class: inhibitors. 54,000 compounds, 0.22% hits. AID 1347055, 2019; also: the screen sought activators but most active calls are inhibition curves; nearly all actives have a fitted effect of over 45% in size
# Hits are given with their value; - = inactive; ? = inconclusive; . = not tested or not shown; ! = not confirmed by another sample; [ ] = remark or other dose. The entries come from a sample that favours hits as a whole. Calls follow the shape of the dose curve; as a rule, active = well fitted curve in the direction sought with a large enough effect; inconclusive = small, poorly fitted or top-dose-only effect, or another doubt; inactive = no such curve, though single readings can be large; an effect the other way counts as inactive or inconclusive.
SMILES,GALC G270D act,NTMT1 inhibitor,FH mod
O=C1CC(c2ccc([N+](=O)[O-])cc2)=NN1c1ccccc1,.,-,-
CCc1cnc2c(c1SCC(=O)N1CCCCC1)c(=O)n(C)c(=O)n2C,-,-,-
CCn1c(=N)c(C(=O)NC2CCCCC2)cc2c(=O)n3cccc(C)c3nc21,28.2µM,-,-
CCc1nc(SC)ncc1C(=O)N1CCN(c2cc(Cl)ccc2C)CC1,-,?,-
Nc1ncnc2c1c(-c1cccc(OCc3ccccc3)c1)cn2C1CC(CN2CCC2)C1 (stereo unspecified),.,10µM!,-
Oc1c(I)cc(Cl)c2cccnc12,-,50.1µM,-
CCN(CC)Cc1cccc(/C=C/c2nc3ccc(F)cc3c(=O)n2-c2ccccc2Cl)n1,.,-,-
COc1ccc(C(O[C@@H]2O[C@H](CO)[C@@H](O)[C@H](O)[C@H]2O)C(CO)Oc2ccc(/C=C/CO)cc2OC)cc1O (stereo partly specified),.,-,-
COc1cccc(/C=C/c2nc(C#N)c(N3CCC(C(N)=O)CC3)o2)c1,25.1µM,-,-
CCCN(CCC)C(=O)Cn1c(=O)n(-c2ccc(CC)cc2)c(=O)c2c3c(sc21)CCC3,-,89µM,-
Cc1ccc(N2CCC(CNc3nc(-c4ccccc4C(C)C)ncc3C)CC2)cn1,.,-,.
CCn1c(=N)c(C(=O)NCc2ccccc2)cc2c(=O)n3cccc(C)c3nc21,-,-,-
Cc1ccc(-c2ccc(=O)n(CC(=O)NCCCN(C)C)n2)cc1,.,-,.
COc1ccc(OC)c(NC(=O)CSc2n[nH]c(-c3ccccc3Cl)n2)c1,-,-,7.94µM
COc1cccc(/C=C/c2nc(C#N)c(NCCc3ccccc3)o2)c1,-,?,-
CN1CCc2cccc3c2C1Cc1ccc(O)c(O)c1-3 (stereo unspecified),.,.,14.1µM
COc1ccccc1CNC(=O)CSc1ncc2c(n1)-c1ccccc1N(Cc1ccc(C)cc1)S2(=O)=O,-,79.4µM,-
CCn1c(=O)c2c(nc(/C=C/c3ccc(OC)c(OC)c3)n2C)n(CC)c1=O,.,-,.
CN(Cc1cccs1)c1nc(-c2ccccc2C(F)(F)F)nc2ccccc12,.,-,.
Cc1ccc(NC(=O)Nc2cn(C)c(=O)c3ccccc23)c(Cl)c1,-,-,28µM[activator]
c1cncc(-c2ccc(CNc3nc(-n4ccnc4)nc4ccccc34)cc2)c1,.,-,.
C[C@](N)(Cc1ccc(O)c(O)c1)C(=O)O,-,35.5µM,?
Oc1ccc([C@H]2COc3cc(O)ccc3C2)cc1,.,-,-
Cc1ccsc1/C=C/C1=NCCCN1C,-,12.6µM,-
O=c1c2ccccc2nc2sc(Nc3ccc4c(c3)CNC4)nn12,.,50.1µM,.
SMILES,GALC G270D act,NTMT1 inhibitor,FH mod
O=C(NCc1ccc(S(=O)(=O)c2cccc(C(F)(F)F)c2)cc1)c1cnc2[nH]ncc2c1,.,-,.
CCOc1ccc(CCNC(=O)c2ccccc2)cc1OCC,.,-,.
Cc1ccccc1S(=O)(=O)N1CCc2cc(-c3nc(NC(=O)Cc4ccc5c(c4)OCO5)sc3C)ccc21,.,-,.
CC(=O)Nc1sc2c(c1-c1ccc3nonc3c1)CCNC2,.,-,.
Cc1oc2c(c(C)cc3oc(=O)c(CC(=O)NCc4ccccc4)c(C)c32)c1C,-,-,-
CCCCOc1cccc(C(=O)N(Cc2ccc(C)o2)c2ccccn2)c1,-,-,-
CC1=C(C)C(=O)OC(C(C)C2C(O)CC3C4C5OC5C5(O)CC(OC6OC(CO)C(O)C(O)C6O)CC(O)C5(C)C4CCC32C)C1 (stereo unspecified),.,-[12.6 µM],-
CNC(=O)C1=C(C)NC(Nc2nc3ccccc3o2)=NC1c1nn(C)cc1Cl (stereo unspecified),.,-,.
CC1=C(C(=O)Nc2ccon2)C(c2nn(C)cc2Cl)N=C(Nc2nc3ccccc3o2)N1 (stereo unspecified),.,-,.
CCc1ccc(-c2nc(CSCC(=O)NCc3ccc(C)cc3)c(C)o2)cc1,-,-,-
CC(=O)Nc1sc2c(c1-c1cc3ccccc3s1)CCNC2,.,-,.
C=C[C@H](/C=C\c1ccc(O)cc1)c1ccc(O)cc1,.,-,-
FC(F)(F)c1ccc(-c2nc(-c3nnc4n3CCCCC4)c(C(F)(F)F)o2)cc1,.,-,.
CCN(CCCNC(=O)c1cc2cc3ccc(OC)cc3nc2s1)c1ccccc1,-,89.1µM,-
CCOc1ccc(C(=O)c2cn(CC(=O)Nc3cc(OC)cc(OC)c3)c3ccc(F)cc3c2=O)cc1,-,79.4µM,-
Cc1ccc(Nc2c(-c3ccc(C)o3)nc3cccc(C)n23)cc1,-,7.94µM,?
CN(C)CCNC(=O)COc1c2cccc1Cc1cccc(c1OCC(=O)NCCN(C)C)Cc1cccc(c1OCC(=O)NCCN(C)C)Cc1cccc(c1OCC(=O)NCCN(C)C)C2,.,-,.
CCCCCCCCCCCCCCCCCCNC(=O)OC1CCN(C(=O)OC[C@H](COC(=O)N(Cc2cccc[n+]2CC)C(=O)c2ccccc2OC)OC)CC1,-,50.1µM,-
CCCCCCCCOc1ccccc1C(=O)Nc1ccc(C(=O)OCC[N+](C)(CC)CC)cc1,-,3.55µM!,-
CCC(=O)NC(c1cc(Cl)c2cccnc2c1O)C(C)C (stereo unspecified),.,-,.
Cc1ccc(CNC(=O)c2ccc3c(c2)c(C)c(C)n3Cc2ccccc2)o1,-,22.4µM,-
CCCCCCNC(=O)CCc1c(C)nc2nc(-c3cc(OC)cc(OC)c3)nn2c1C,-,89.1µM,-
COc1cccc(-c2ccc3ncnc(NCc4cccc(F)c4)c3c2)c1,.,-,.
CC(C)(C)C1CCc2oc3ccc(NS(=O)(=O)c4cc(Cl)ccc4Cl)cc3c2C1 (stereo unspecified),-,-,-
CCOC(=O)c1ccccc1NC(=O)c1c(C)oc2ncnc(N3CCOCC3)c12,-,?,-
SMILES,GALC G270D act,NTMT1 inhibitor,FH mod
CCc1ccccc1NC(=O)Cn1nc(-c2cc(C)ccc2C)c2c(c1=O)CCCC2,-,89.1µM,?
COc1ccccc1CNC(=O)CSc1ncc2c(n1)-c1ccc(Cl)cc1N(Cc1ccccc1)S2(=O)=O,-,-,-
CCc1nnc2sc(-c3ccc(C)c(NC(=O)c4ccc(-c5cccc(Cl)c5)o4)c3)nn12,.,-,.
CN1CCN(C(=O)c2ccc(Nc3nccc(-c4cccs4)n3)cc2Cl)CC1,.,-,-
O=S(=O)(Nc1nccs1)c1ccc(NCc2cccc(Br)c2O)cc1,.,-,.
O=C1CCCC2=C1C(c1ccccc1Cl)N=C(c1ccccn1)N2 (stereo unspecified),.,-,.
CCc1ccccc1NC(=O)Cn1nc(C(F)(F)F)c2c1CCC2,-,-,-
